From PubChem BioAssay
LASV entry inh: Lassa virus entry inhibition | Lassa virus pseudotype entry inhibition, cell reporter | Potency, µM (highest dose often 37.9 µM), for inactives: at the top dose activity change, negative = inhibition, actives largely listed as inhibitors | 300,000 compounds, 1.2% hits | AID 540256; calls by dose curve; tested in HEK293 cells; note: potency is the fitted concentration of half-maximal effect; % is set by controls: 0 for no effect and ±100 for the full control effect; nearly all actives have a fitted effect of over 50% in size
SARS PLpro yeast: SARS-CoV PLP inhibition in yeast | S. cerevisiae expressing SARS-CoV PLpro, growth rescue | Potency, µM (doses to about 32.9 µM), for inactives: at the highest dose activity, positive = growth rescue, actives largely listed as activators | 330,000 compounds, 0.19% hits; calls by dose curve; note: potency is the fitted concentration of half-maximal effect; 0% is about no effect; nearly all actives have a fitted effect of over 55% in size
HCV inhibitor: inhibitors of hepatitis C virus infection; Huh7.5.1 HCVcc-Cre infection, luciferase reporter, 44 h; Potency, µM (doses to about 41.8 µM), inactives show at the highest dose activity change, negative = inhibition, usual class: inhibitors; 340,000 compounds, 3.4% hits; AID 651820; active = well fitted inhibition curve with a large enough effect; inconclusive = small, poorly fitted or top-dose-only effect, or another doubt; inactive = no such curve, though single readings can be large or run the other way; note: potency is the fitted concentration of half-maximal effect; % is set by controls: 0 for no effect and ±100 for the full control effect
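Seed cells (1,000/well) for 4 h; treat with compound and infect with HCVcc-Cre, moi about 0.5. Incubate 44 h, then detect luciferase activity.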
HCMV inh: human cytomegalovirus inhibition; 410,000 compounds, 4.5% hits; activity change, negative = inhibition, % at 57.5 µM; AID 1259415; HFF cells, HCMV-luciferase reporter, 72 h; active compounds read low; in the data active = activity change below about -60%; inconclusive = no clear call, values can overlap the other calls; inactive = above about -39%; note: % is set by controls: 0 for no effect and ±100 for the full control effect
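Two-dose cell screen: HFF monolayers treated with compounds and infected with luciferase-expressing HCMV at 1 PFU/cell, 72 h at 37C, then lysed for luciferase measurement.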
FMDV antiviral: blocks foot and mouth disease virus | FMDV antiviral cell-based qHTS | Potency, µM (highest dose often 57.9 µM), for inactives: top-dose activity change, negative = inhibition, actives largely listed as inhibitors | 410,000 compounds, 1.2% hits; calls by dose curve; tested in HEK293T cells; note: read-out not given here; potency is the fitted concentration of half-maximal effect; % is set by controls: 0 for no effect and ±100 for the full control effect; nearly all actives have a fitted effect of over 45% in size
Marburg entry inh: blocks Marburg virus binding to or entry into cells. Marburg virus pseudotyped entry inhibition, cell reporter. Potency, µM (doses to about 37.8 µM), inactives show at the highest dose activity change, negative = inhibition, most hits filed as inhibitors. 300,000 compounds, 1.8% hits; calls by dose curve; tested in HEK293 cells; note: potency is the fitted concentration of half-maximal effect; % is set by controls: 0 for no effect and ±100 for the full control effect
Starred values were filed as active, the others as inactive; ? = inconclusive; / = no result given; ! = a repeat was not active; [ ] = remark or other dose. In the library only some 8% were active in any assay of this set; here they are far more common.

SMILES	LASV entry inh	SARS PLpro yeast	HCV inhibitor	HCMV inh	FMDV antiviral	Marburg entry inh
COc1ccc(OC)c(CNS(=O)(=O)c2ccc(-c3cc(C(F)(F)F)on3)s2)c1	12%[46.1 µM]	/	/	-70*	0%	/
Cc1ccc(Sc2ccc(N3CCCC(C(=O)Nc4ccc(F)cc4)C3)nn2)cc1 (stereo not drawn)	?	/	/	-24	-14%	-16%[46.1 µM]
COC[C@@H]1CCCN1[C@@H]1C[S+](=O)([O-])N[C@@H]1COCc1ccccc1	-2%[46.1 µM]	/	/	/	/	/
O=C(c1ccco1)N1N=C(c2ccc(Br)cc2)CC1(O)C(F)(F)F (stereo not drawn)	?	3%	?	?	?	10µM*
Brc1ccc2nc(-c3ccco3)c(Cc3ccccc3)n2c1	/	/	/	97	-8%	/
CCOC(=O)CSc1nc2ccc(N3CCOCC3)cc2c(=O)n1Cc1ccccc1	?	5%	2.8µM*	-6	22%	3%
O=C(c1cccc(F)c1)N1CCN(c2cc(N3CCCCC3)c(F)cc2[N+](=O)[O-])CC1	-29%	-15%	3%	-74*	6%	?
O=C(CN1CCCCC1)Nc1ccc(S(=O)(=O)N2CCCCCC2)cc1	-6%	3%	?	-2	17%	-21%
O=C(c1ccc(Br)cc1)c1cc(-c2ccccn2)c(N2CCOCC2)s1	-29%	6%	?	55	?	?
CCOC(=O)C1=C(C)NC2=C(C(=O)CCC2)C1c1ccsc1 (stereo not drawn)	/	/	/	/	/	-3%
COc1ccc(NC(=O)/C(C#N)=C/c2cc(C)n(-c3ccc(F)cc3)c2C)cc1	12%[46.1 µM]	/	/	11	-7%	5%[46.1 µM]
CNC(=O)NC(=O)CN1C=NC2SC(c3ccccc3)C=C2C1=O (stereo not drawn)	/	/	/	/	/	-2%[46.1 µM]
N#Cc1ccc(OCC(=O)N2CCN(S(=O)(=O)c3ccc(Cl)s3)CC2)cc1	/	0%	?	-61*	?	/
Cc1cc(C(=O)COc2cccnc2[N+](=O)[O-])c(C)n1Cc1ccco1	-32%	2%	?	-14	-25%	?
CCn1cc2nc(SCC(=O)Nc3cc(OC)ccc3OC)n(Cc3ccc(Cl)cc3)c(=O)c2n1	-2%[46.1 µM]	/	/	3	-5%	13µM*
CN(C)CC1CCC/C(=C\c2ccc(OC(=O)/C=C/c3ccc(Cl)c(Cl)c3)cc2)C1=O (stereo not drawn)	12%	/	?	-29	40µM*	?
O=C(NNC(=O)c1csc(-c2cccs2)n1)c1ccc(Cl)cc1	/	/	/	-103*	10%	/
O=c1c2ccccc2cnn1-c1nc2ccccc2s1	/	/	/	/	/	-4%
Cc1cc(CNC(=O)c2cnn(-c3nccc(-c4cc(C)sc4C)n3)c2C2CC2)on1	/	/	/	/	46%	/
Cc1nc(N2CCN(S(=O)(=O)c3ccc(Br)cc3)CC2)c2c(C)c(C)sc2n1	24%[46.1 µM]	-1%	?	-63*	?	?
Cc1ccc2occ(CC(=O)Nc3c(C(=O)Nc4ccc(Cl)cc4)oc4ccccc34)c2c1	-2%[46.1 µM]	/	/	56	30%	1%[46.1 µM]
O=C(NCc1cccs1)c1ccc(CS(=O)(=O)c2ccc(Cl)cc2)o1	12µM*	-3%	15%	-7	-8%	-14%
Cc1sc2ncnc(Sc3ccccc3C(=O)Nc3ccccc3Cl)c2c1C	/	-15%	-16%	-37	-14%	-2%
CSc1ccc(C2CC(=O)Oc3c2c(=O)n(C)c2ccccc32)cc1 (stereo not drawn)	-27%[46.1 µM]	/	/	5	-18%	-3%[46.1 µM]
O=C(CCCl)N1c2ccccc2C=Cc2ccccc21	/	/	?	-71*	-5%	/
SMILES	LASV entry inh	SARS PLpro yeast	HCV inhibitor	HCMV inh	FMDV antiviral	Marburg entry inh
COc1ccc(N2CC(NC(=O)c3c(F)cccc3Cl)CC2=O)cc1OC (stereo not drawn)	?	/	/	15	2%	/
CCn1c(CN2CCCCC2)nc2cc(NC(=O)c3cccc([N+](=O)[O-])c3)ccc21	11%[46.1 µM]	/	/	-29	-18%	0%[46.1 µM]
CC1=CC(=O)C(C(C)C)=C/C1=C(\c1cc(C(C)C)c(OP(=O)(O)O)cc1C)c1ccccc1C(=O)O	?	2%	?	-98*	-2%	?
O=C(Nc1ccc2nc3n(c(=O)c2c1)CCCCC3)c1cccc(C(F)(F)F)c1	?	/	/	-69*	?	20%[46.1 µM]
COc1ccc(/C=N/N=C2/NC(=O)C(CC(=O)O)S2)cc1OCc1ccccc1Cl (stereo not drawn)	-13%	11%	33%	64	-13%	-26%
Cc1cccc(Nc2nc(N)c([N+](=O)[O-])c(N3CC(C)CC(C)C3)n2)c1 (stereo not drawn)	?	4%	6.3µM*	-63*	22µM*	?
COc1ccc(/C=C/c2cc(-c3ccc(C)cc3)o[n+]2C)cc1	?	-11%	?	-104*	2.8µM*	?
C=CCN1CCC23c4c5ccc(O)c4OC2/C(=N/N=C2\CCC4(O)C6Cc7ccc(O)c8c7C4(CCN6CC=C)C2O8)CCC3(O)C1C5 (stereo not drawn)	/	/	/	/	21%	/
NC1=NC(=Nc2ccc(Cl)cc2)c2ccccc21	-7%	17%	5%	-5	31%	21%
CCOC(=O)c1sc2ccccc2c1S(=O)(=O)N1CCN(c2cccc(C)c2)C(C)C1 (stereo not drawn)	?	/	/	-24	-14%	/
Cc1sc2nc(CN3CCCC3)nc(N3CCN(S(=O)(=O)c4cccs4)CC3)c2c1C	-7%	0%	-17%	-15	-7%	15µM*!
O=C(Nc1ccc(Cc2ccncc2)cc1)c1ccc(S(=O)(=O)N2CCCC2)cc1	?	1%	5µM*	-87*	16µM*	?
CCOC(=O)c1c(NC(=O)CSc2ncnc3ccccc23)sc(C(C)=O)c1C	3%	14%	11µM*	1	25µM*	-9%[46.1 µM]
Cc1ccc(S(=O)(=O)c2cnc(SCC(=O)Nc3cccc(Cl)c3)nc2N)cc1C	-4%[46.1 µM]	/	/	9	?	?
CN1CCCC(C(=O)Nc2cccc(Cl)c2)CC1 (stereo not drawn)	/	/	/	-9	-16%	/
O=C(Cc1ccccc1)NC1CC(=O)N(c2ccccc2)C1 (stereo not drawn)	18%[46.1 µM]	/	/	-13	-15%	/
OC[C@H]1O[C@H](C#Cc2ccccc2)C=C[C@@H]1O	?	/	/	/	/	20%[14.2 µM]
COc1ccc(/C=C/C(=O)c2c(C)cc(C)[nH]c2=O)c2ccccc12	?	-10%	11µM*	-100*	-25%	?
Clc1ccc(Cn2ncc3c(N4CCCCC4)ncnc32)c(Cl)c1	3%	/	5%	-21	28µM*	2%
COc1ccc(C(=O)O/N=C(\N)c2ccccn2)cc1	?	-12%	4%	?	2µM*	?
C=CCN1C(=O)[C@@]2(CC(C)=C[C@@H](COc3ccccc3)O2)c2ccccc21	/	/	/	/	/	2%[14.2 µM]
Cc1ccc(/C=C/c2nc3ccccc3s2)s1	6.3µM*	-15%	-8%	?	?	?
O=C(Nc1ccccc1)c1ccc(S(=O)(=O)Nc2cccc(O)c2)cc1	/	2%	?	-32	-21%	/
COc1cc(O)ccc1-c1nc2cc(C)ccn2c1Nc1ccccc1C	?	/	/	-14	?	?
COc1ccc(-c2csc(NC(=O)CSc3nnc(Nc4ccccc4C)s3)n2)cc1	?	0%	-24%	-70*	17%	?
